# From PubChem BioAssay
# HP1b chromo inh = HP1-beta chromodomain-methylated histone interaction inhibition | P83916 | AlphaScreen HP1-beta / biotin-H3K9me3 peptide binding | Potency, µM (series often up to 114 µM), inactives show top-dose activity change, negative = inhibition, actives largely listed as inhibitors | 0.56% of 390,000 active | AID 540317; note: nearly all actives have a fitted effect of over 70% in size
#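 HP1-beta protein (50 nM final) preincubated 30 min at room temperature with biotinylated H3(1-18)K9me3 peptide (50 nM) in PBS pH 7.4, 0.01% Tween-20, then compound added for 30 min. AlphaScreen streptavidin donor/nickel chelate acceptor beads (10 ug/mL final), 30 min dark, luminescence read.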
# G9a block = blocks human histone lysine methyltransferase G9a. G9a H3K9 monomethylation, AlphaScreen, 2 h. Q96KQ7. Potency, µM (series often up to 102 µM), without a hit: top-dose activity, negative = inhibition, usual class: inhibitors. 8.8% of 350,000 active. AID 504332; note: % is set by controls: 0 for no effect and ±100 for the full control effect; nearly all actives have a fitted effect of over 75% in size
#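 Signal arises when biotinylated H3K9 peptide, once monomethylated, bridges streptavidin donor and antibody-captured acceptor beads. Enzyme at 20 nM was preincubated 15 min with test compounds; peptide 500 nM and SAM 20 uM then reacted for 2 h.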
# L3MBTL1 block = blocks human L3MBTL1. Q9Y468. AlphaScreen L3MBTL1–H3K9me1 peptide binding. Potency, µM (doses to about 57.1 µM), for the others: at the top dose activity, negative = inhibition, actives largely listed as inhibitors. 0.66% of 230,000 active; note: % is set by controls: 0 for no effect and ±100 for the full control effect; nearly all actives have a fitted effect of over 60% in size
#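 Displacement of a biotinylated histone H3(1-15) peptide monomethylated at Lys9 (75 nM) from L3MBTL1 (50 nM) was measured by AlphaScreen after a 30 min room-temperature compound incubation; cefsulodin titration served as intraplate control.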
# JMJD2A Tudor inh = JMJD2A Tudor domain (human) inhibition. AlphaScreen JMJD2A-Tudor / H3K4me3 peptide binding. O75164. Potency, µM (doses to about 114 µM), for the others: top-dose activity change, negative = inhibition, actives largely listed as inhibitors. 4.4% of 390,000 active; note: % is set by controls: 0 for no effect and ±100 for the full control effect; nearly all actives have a fitted effect of over 50% in size
# BAZ2B inh = inhibitors of human BAZ2B bromodomain | Q9UIF8 | AlphaScreen BAZ2B-H3K14Ac peptide displacement | Potency, µM (highest dose often 114 µM), without a hit: top-dose activity change, negative = inhibition, hits mostly inhibitors | 4.4% of 360,000 active | AID 504333; note: % is set by controls: 0 for no effect and ±100 for the full control effect; nearly all actives have a fitted effect of over 60% in size
# Target sequence (Q9UIF8 whole entry, looked up): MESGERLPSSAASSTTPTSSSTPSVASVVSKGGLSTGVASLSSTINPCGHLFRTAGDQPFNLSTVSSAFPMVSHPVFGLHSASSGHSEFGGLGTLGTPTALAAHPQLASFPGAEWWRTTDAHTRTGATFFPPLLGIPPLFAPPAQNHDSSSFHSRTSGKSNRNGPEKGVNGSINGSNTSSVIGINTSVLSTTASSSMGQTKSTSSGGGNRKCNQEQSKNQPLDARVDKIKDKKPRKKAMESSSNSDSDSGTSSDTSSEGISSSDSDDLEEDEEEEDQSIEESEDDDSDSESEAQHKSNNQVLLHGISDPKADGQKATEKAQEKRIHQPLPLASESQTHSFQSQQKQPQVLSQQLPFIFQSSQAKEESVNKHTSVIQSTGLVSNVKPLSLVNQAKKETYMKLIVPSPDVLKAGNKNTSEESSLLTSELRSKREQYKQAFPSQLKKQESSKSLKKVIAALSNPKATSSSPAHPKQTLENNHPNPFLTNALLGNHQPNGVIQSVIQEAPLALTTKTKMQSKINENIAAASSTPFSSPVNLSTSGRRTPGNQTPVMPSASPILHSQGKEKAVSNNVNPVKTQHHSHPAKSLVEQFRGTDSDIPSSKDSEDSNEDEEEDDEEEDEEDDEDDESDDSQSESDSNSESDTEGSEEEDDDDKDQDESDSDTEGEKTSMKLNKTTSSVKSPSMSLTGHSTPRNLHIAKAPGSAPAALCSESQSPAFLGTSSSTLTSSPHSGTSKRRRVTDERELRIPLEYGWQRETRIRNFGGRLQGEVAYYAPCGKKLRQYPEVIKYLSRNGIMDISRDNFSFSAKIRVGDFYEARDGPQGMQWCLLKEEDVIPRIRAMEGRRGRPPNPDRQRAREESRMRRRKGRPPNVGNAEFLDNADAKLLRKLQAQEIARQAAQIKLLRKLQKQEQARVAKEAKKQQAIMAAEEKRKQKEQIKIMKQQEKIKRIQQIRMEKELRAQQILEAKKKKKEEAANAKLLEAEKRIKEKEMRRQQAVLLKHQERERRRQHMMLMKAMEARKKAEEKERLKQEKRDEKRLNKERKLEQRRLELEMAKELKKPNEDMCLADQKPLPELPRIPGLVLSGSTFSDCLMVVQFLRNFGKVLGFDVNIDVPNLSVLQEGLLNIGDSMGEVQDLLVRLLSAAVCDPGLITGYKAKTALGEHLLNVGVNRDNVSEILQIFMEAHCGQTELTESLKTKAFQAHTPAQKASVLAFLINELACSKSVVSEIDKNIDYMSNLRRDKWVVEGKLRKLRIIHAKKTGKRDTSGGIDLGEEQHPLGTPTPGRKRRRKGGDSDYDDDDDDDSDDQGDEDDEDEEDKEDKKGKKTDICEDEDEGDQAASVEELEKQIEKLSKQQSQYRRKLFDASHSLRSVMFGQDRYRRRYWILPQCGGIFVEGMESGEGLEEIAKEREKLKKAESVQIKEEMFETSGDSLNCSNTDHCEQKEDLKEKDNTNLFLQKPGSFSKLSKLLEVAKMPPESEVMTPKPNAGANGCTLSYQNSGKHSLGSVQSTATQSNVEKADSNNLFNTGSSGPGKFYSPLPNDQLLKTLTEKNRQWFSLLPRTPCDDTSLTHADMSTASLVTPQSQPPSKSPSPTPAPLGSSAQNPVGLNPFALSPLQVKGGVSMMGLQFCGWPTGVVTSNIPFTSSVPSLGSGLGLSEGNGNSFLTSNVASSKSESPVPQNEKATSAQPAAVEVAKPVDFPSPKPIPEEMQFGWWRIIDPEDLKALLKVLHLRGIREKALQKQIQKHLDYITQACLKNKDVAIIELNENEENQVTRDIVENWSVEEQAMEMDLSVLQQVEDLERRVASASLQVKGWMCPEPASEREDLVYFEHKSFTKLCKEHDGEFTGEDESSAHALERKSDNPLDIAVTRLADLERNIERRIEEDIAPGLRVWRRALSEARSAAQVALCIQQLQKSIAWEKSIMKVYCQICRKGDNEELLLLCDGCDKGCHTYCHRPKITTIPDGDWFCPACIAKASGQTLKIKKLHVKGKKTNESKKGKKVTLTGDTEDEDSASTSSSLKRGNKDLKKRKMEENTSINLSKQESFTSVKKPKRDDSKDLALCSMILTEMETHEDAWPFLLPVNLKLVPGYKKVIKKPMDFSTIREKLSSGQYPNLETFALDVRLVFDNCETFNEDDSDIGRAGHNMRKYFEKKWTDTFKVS
#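 In this displacement format the biotinylated H3(5-23) peptide acetylated at Lys14 serves as ligand at 50 nM, with BAZ2B at 50 nM in PBS pH 7.4 containing 0.01% Tween-20. Donor and acceptor beads are 10 ug/mL final.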
# Sfp PPTase inh = blocks B. subtilis Sfp PPTase activity. Q9F4F7. Potency, µM, for the others: largest response in the series, negative = inhibition, most hits filed as inhibitors. Biochemical Sfp PPTase activity, qHTS. 3.5% of 310,000 active;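 note: the enzyme is Sfp with the accession as filed and its product quenches rhodamine fluorescence; 0% = enzyme reaction without inhibitor and -100% = no enzyme wells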
#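 Buffer: 50 mM Hepes-Na pH 7.6, 10 mM MgCl2, 0.01% Nonidet P-40, 0.01% BSA. Enzyme 15 nM, pre-exposed to compound 15 min; substrates then added and fluorescence change tracked over 30 min.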
# An asterisk follows results filed as active; ? = inconclusive; nt = no result given; ! = not confirmed by another sample; [ ] = dose if it differs, or a comment. Shown are actives, neighbours in structure and some others; about 12% of the full set was active somewhere. Calls come from the whole dose curve; as a rule, active = well fitted curve in the direction sought with a large enough effect; inconclusive = small, poorly fitted or top-dose-only effect, or another doubt; inactive = no such curve, though single readings can be large; an effect the other way counts as inactive or inconclusive. Potency is the fitted concentration of half-maximal effect.
SMILES,HP1b chromo inh,G9a block,L3MBTL1 block,JMJD2A Tudor inh,BAZ2B inh,Sfp PPTase inh
O=C(Nc1ccccc1)N1CC[C@@]2(CCCN(C(=O)c3ccncc3)C2)C1,nt,13%[12.7 µM],nt,nt,nt,11%
CCN(CC)C(=O)Oc1ccc(Cl)c2cccnc12,-5%,31%,7%,-3%,-13%,19%
COc1ccc(Oc2nc(C)cc(C)c2C#N)cc1,41%,8%[59 µM],0%,5%,10%,-5%
CC(=O)Nc1cc(NC(C)=O)cc(C(=O)OCC(=O)c2ccc3c(c2)OCO3)c1,22%,10µM*,?,-25%,-27%,nt
COc1ccccc1/C=C1/C(=O)N(c2ccccc2)N=C1C,-19%[57 µM],?,nt,?,?,-4%
O=C(NCC1CCCO1)c1onc(CSc2ccccc2F)c1C(=O)O (centres undefined),5%,31%[0.501 µM],7%,-17%,79µM*,19%
CCN(C(=O)c1cccs1)c1nnc(-c2ccncc2)s1,20%,-34%[59 µM],2%,-7%,8%,14%
Cc1nn(C(C)C(=O)NC2C(=O)N3C(C(=O)O)=C(CSc4nnnn4C)CSC23)cc1Cl (centres undefined),41%,?,nt,-21%,?,79µM*
CC1CCCC(NC(=O)C2N(CCCN3CCCC3)C(=O)C3C(C(=O)Nc4ccc(Cl)cc4)C4C=CC32O4)C1C (centres undefined),-15%,-1%[12.7 µM],nt,-11%,-15%,7%
COc1ccc(-c2c(C#N)c(SCC(=O)Nc3ccccc3C)nc(C)c2C(=O)Nc2ccccc2)cc1OC,21%,-6%[59 µM],nt,-7%,-1%,nt
COc1cc(OC)c(/C=N/NC(=O)c2ccc(NC(C)=O)cc2)cc1Br,38%,-4%,27%,-12%,-3%,14%
COC(=O)c1cnn(-c2ccc(C(=O)Nc3ccc(C(C)=O)cc3)cc2)c1N,74%,7%[12.7 µM],11%,-20%,-8%,nt
Cc1cc(C)n2nc(CC(=O)NNC(=O)c3ccccc3Cl)nc2n1,55%,7.1µM*,nt,5%,14%,3%
COc1ccc(C(CC(=O)Nc2ccc(OC)c(OC)c2)N2Cc3ccccc3C2=O)cc1 (centres undefined),12%,-26%[59 µM],nt,-27%,79µM*,nt
COCCn1c(-c2ccc(C)cc2)nc2oc3cc(OC)ccc3c(=O)c2c1=O,30%,nt,14%,-28%,0%,-5%
CCCCOc1ccc(C(=O)NCc2cn3cccc(C)c3n2)cc1,29%,-36%[59 µM],nt,-7%,1%,nt
CC(C)Nc1oc(-c2cccc3ccccc23)nc1C#N,-8%,45µM*,9%,27%,-34%,-7%
Cc1oc2ncn(C)c(=O)c2c1C(=O)N1CCN(c2ccccc2F)CC1,24%,-25%[59 µM],nt,-10%,-11%,nt
C=CCn1c(O)c(N=NC(=O)c2ccccc2NS(=O)(=O)c2cccs2)c2ccccc21,15%,45µM*,25%,-19%,25%,-3%
CCOc1cc(/C=N/N=C2/NC(=O)C(CC(=O)O)S2)ccc1OS(=O)(=O)c1ccc(C)cc1 (centres undefined),26%,11%,0%,-7%,?,23%
CCCOc1ccc(C(=O)c2nc3c(n2O)CCCCC3)cc1,10%,-20%[12.7 µM],nt,?,-5%,-7%
COc1ccc(CCNC(=O)c2c(Nc3ccccc3C)sc(C(=O)c3ccccc3)c2N)cc1OC,0%,8.9µM*,nt,?,?,nt
Cc1noc(C)c1-c1ccc2ncnc(NCc3ccc4c(c3)OCO4)c2c1,nt,nt,nt,-31%,nt,-10%
CCN(CC)CCn1c(-c2ccccc2)csc1=Nc1ccccc1,?,2.2µM*,nt,18µM*,50µM*,nt
CCOc1cc(N2CCOCC2)c(OCC)cc1NC(=O)Cc1ccc(OC)c(OC)c1,-10%,50µM*,-10%,?,?,-21%
SMILES,HP1b chromo inh,G9a block,L3MBTL1 block,JMJD2A Tudor inh,BAZ2B inh,Sfp PPTase inh
CCN(CC)C(=O)c1nn(-c2ccc(OC)cc2)c(=O)c2c(N)scc12,nt,nt,nt,56µM*,nt,nt
COc1ccccc1OCC(=O)N(Cc1ccc(N(C)C)cc1)CC1CCCO1 (centres undefined),9%,?,nt,?,?,nt
O=C(/C=C/N1CCOCC1)c1cc2ccccc2o1,28%,10µM*,-1%,-18%,2%,-6%
Cc1ccc(Cn2c(SCC(=O)N/N=C/c3ccc(C)o3)nc3ccccc32)cc1,?,?,nt,-15%,?,56µM*
CCc1nc2ccc(C(=O)NCCc3ccc(OC)c(OC)c3)cc2nc1CC,-7%,-6%,nt,-17%,-15%[57.1 µM],1%
Cc1cc(C(=O)CSCCCn2c(=O)[nH]c3ccccc32)c(C)n1C,-15%,10%[12.7 µM],-13%,50µM*,?,-25%
CN(C)CCCNCCCNC(=O)c1ccncc1,33%,?,?,-22%,-6%,11%
COc1ccc(NC(=O)N2CCC3(CC2)CCN(C(=O)c2csnn2)CC3)cc1,nt,-6%[12.7 µM],nt,nt,nt,-2%
COc1ccc(NC(=O)c2c(NCc3ccc(C)o3)sc3c2CCCCC3)c(OC)c1,-17%,13%[59 µM],nt,50µM*,18%,nt
CN(C)C(=S)c1ccccc1,?,10µM*,-4%,?,-11%,20µM*
Cc1[nH]n(-c2ccccc2)c(=S)c1C=Nc1ccc([N+](=O)[O-])cc1,?,0.89µM*,3%,1.8µM*,10µM*,6.3µM*
COc1ccc(C(CC(=O)O)NC(=O)c2cc3ccccc3oc2=O)cc1OC (centres undefined),38%,-3%[59 µM],nt,0%,-24%,nt
CSc1ccc(CCNc2ncnc3onc(C)c23)cc1,63%,-21%[59 µM],nt,-10%,3%[57.1 µM],nt
COc1ccccc1N1CCN(C(=O)c2ccc3[nH]c4c(c3c2)CCCC4)CC1,?,?,-20%,50µM*,45µM*,-21%
O=C(NC(=S)Nc1ccc(N2CCOCC2)c(Cl)c1)c1sc2ccccc2c1Cl,5%,1.3µM*,3%,-11%,-35%,?
O=S(=O)(c1ccc(Cl)cc1)N1CCN(C2CCN(Cc3ccccc3)CC2)CC1,4%,-6%,nt,-20%,0%,13%
C/C(CCc1oc2c(Br)cc(Br)cc2c1-c1ccc(C)o1)=N\O,2%,?,-2%,?,?,22µM*
Cc1nc(SCC(=O)Nc2cccnc2Cl)nc(C)c1C,29%,40µM*,-13%,-14%,-38%,-24%
Fc1ccc(-c2noc3ncnc(N4CCCCC4)c23)cc1,48%,-3%[59 µM],nt,-10%,17%[57.1 µM],nt
Cc1ccc(CNC(=O)Nc2cc(C(=O)NCc3cccc(F)c3)ccc2N2CCCC2)cc1,78%,26%[59 µM],nt,-9%,14%,nt
CC(C(=O)NCc1cccs1)n1cccc1 (centres undefined),19%,-32%,-8%,-1%,-29%,19%
CN(Cc1cnc2nc(N)nc(N)c2n1)c1ccc(C(=O)N[C@@H](CCC(=O)O)C(=O)O)cc1,30%,7.5µM*!,nt,-6%,nt,?
Fc1ccccc1N1CCN(C(c2ccncc2)c2nnnn2C2CCCC2)CC1 (centres undefined),41%,32µM*,-1%,-18%,0%,-2%
